Screens from PubChem BioAssay.
Hits are enriched below; roughly 9.4% of the tested compounds scored in any of these assays.
Rab9 prom act – activates the Rab9 promoter | Huh7 Rab9 promoter-luciferase reporter, luminescence, 24 h | Potency, µM (highest dose often 9.22 µM), usual class: activators | 320,000 compounds, 2.8% hits | AID 485297; further: nearly all actives have a fitted effect of over 60% in size
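Stable Rab9-luc Huh7, 1500 cells/well, 2 h settle; cmpd in DMSO, 24 h, 37 °C/5% CO2; luciferase reagent 10 min RT; luminescence.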
FLuc counter – firefly luciferase modulation, counter-screen for miR-21 project; AID 588342; purified FLuc, Km substrates, luminescence inhibition; Potency, µM (doses to about 57.5 µM), hits mostly inhibitors; 360,000 compounds, 6.9% hits; further: nearly all actives have a fitted effect of over 55% in size
Target sequence (P08659 whole entry, looked up): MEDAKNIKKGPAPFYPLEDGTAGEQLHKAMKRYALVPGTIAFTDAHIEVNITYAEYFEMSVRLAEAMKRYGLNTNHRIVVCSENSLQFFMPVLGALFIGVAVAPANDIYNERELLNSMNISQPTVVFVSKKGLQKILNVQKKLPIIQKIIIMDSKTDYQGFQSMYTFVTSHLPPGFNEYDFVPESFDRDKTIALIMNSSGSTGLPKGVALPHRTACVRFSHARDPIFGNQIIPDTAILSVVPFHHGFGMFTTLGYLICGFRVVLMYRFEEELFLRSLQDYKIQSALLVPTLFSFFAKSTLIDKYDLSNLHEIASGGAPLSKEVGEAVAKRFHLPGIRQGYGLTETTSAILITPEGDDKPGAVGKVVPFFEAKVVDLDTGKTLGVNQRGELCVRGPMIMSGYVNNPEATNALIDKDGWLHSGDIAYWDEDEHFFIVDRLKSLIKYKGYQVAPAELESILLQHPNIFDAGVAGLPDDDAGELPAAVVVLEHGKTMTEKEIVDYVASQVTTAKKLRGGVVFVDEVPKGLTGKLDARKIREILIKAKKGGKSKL
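Biochemical qHTS of compounds, final roughly 60 µM downward over six points, against 10 nM purified firefly luciferase using Km concentrations of substrates (10 uM D-luciferin, 10 uM ATP) in Tris acetate pH 7.5 buffer; luminescence output.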
NPC1 promoter act – activates the NPC1 promoter. Huh7 NPC1 promoter luciferase reporter, 24 h. Potency, µM (highest dose often 9.22 µM), most hits filed as activators. AID 485313. 320,000 compounds, 2.4% hits; further: nearly all actives have a fitted effect of over 60% in size
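Readout is luciferase luminescence, reflecting NPC1 promoter activation in stably transfected Huh7 cells after 24 h compound exposure at 37 °C in reduced-serum medium with 10% FBS.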
SMN2 splice up – enhancers of SMN2 splice variant expression; AID 1458; Potency, µM (series often up to 46.1 µM), actives largely listed as activators; HEK293 SMN2-luciferase splicing reporter, luminescence, 30-36 h; 210,000 compounds, 2.8% hits; further: nearly all actives have a fitted effect of over 55% in size
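HEK293 cells carry an SMN2 […]–luciferase reporter in which exon 7 inclusion puts luciferase in frame. Cells were plated 10-12 h before compound addition, then incubated 30-36 h at 37C. ONE-Glo luminescence was read; sodium butyrate at 4.5 mM final served as control.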
ELG1 genotox – genotoxicity induction in ELG1-luciferase HEK293T cells. HEK293T ELG1-luciferase reporter, luminescence, 16 h. Potency, µM (titrated, usually from 46 µM), actives largely listed as activators. 330,000 compounds, 1.3% hits. AID 504466; further: nearly all actives have a fitted effect of over 60% in size
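16 hr compound incubation (37 °C, 5% CO2) of HEK293T cells carrying luciferase-tagged ELG1; luciferase then measured by ONE-Glo luminescence after 30 min at RT.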
ELG1 DNA repair – inhibitors of ELG1-dependent DNA repair in HEK293T cells; Potency, µM (doses to about 46.1 µM), actives largely listed as inhibitors; 330,000 compounds, 2.3% hits; HEK293T ELG1-luciferase reporter, luminescence, 16 h; DNA damage induced by 5-fluorouridine; AID 504467; further: nearly all actives have a fitted effect of over 55% in size
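DMSO vehicle served as the neutral condition. Each well held 2,000 cells given 5-fluorouridine plus compound; after 16 hr at 37 °C/5% CO2, ONE-Glo was added and luciferase measured 30 min later.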
Large screens that a line does not name were inactive. The call rests on the fitted dose curve; in most records, active means well fitted curve in the direction sought with a large enough effect; inconclusive means small, poorly fitted or top-dose-only effect, or another doubt; inactive means no such curve, though single readings can be large; an effect the other way counts as inactive or inconclusive.

CCOC(=O)c1cc2c(cn1)[nH]c1ccccc12	FLuc counter 15.1µM, NPC1 promoter act inconclusive, SMN2 splice up inconclusive, ELG1 DNA repair inconclusive
Nc1ccc(S(=O)(=O)c2ccc(NCN3C(=O)NC(=O)C(=O)C3=O)cc2)cc1	none (no result: Rab9 prom act, FLuc counter, NPC1 promoter act, ELG1 genotox, ELG1 DNA repair)
O=C1c2cccc3cccc(c23)C(=O)N1CCN1CCN(C(=S)Nc2ccccc2)CC1	ELG1 DNA repair 16µM
COc1ccc(NCC(=O)N2CCCC2)cc1Cl	ELG1 DNA repair inconclusive
CCSCC[C@H](N)C(=O)O	none (no result: Rab9 prom act, FLuc counter, NPC1 promoter act, ELG1 genotox, ELG1 DNA repair)
Cn1cccc1/C=C1\C(=O)NC(=O)N(Cc2ccco2)C1=O	none
CN1/C(=C\C=C\C2=[N+](C)c3ccc4ccccc4c3C2(C)C)C(C)(C)c2ccccc21	FLuc counter 13µM, ELG1 DNA repair inconclusive
Nc1c(C(=O)NC2CCCC2)c2nc3ccccc3nc2n1CC1CCCO1 (configuration not stated)	ELG1 DNA repair 15µM (no result: SMN2 splice up)
CCCOC(=O)c1ccc(OC(=O)c2ccco2)cc1	FLuc counter inconclusive
CN(C)c1ccc(/C=C/[N+](=O)[O-])cc1	FLuc counter inconclusive, SMN2 splice up 11.2µM, ELG1 genotox inconclusive, ELG1 DNA repair inconclusive
Cc1cc(=O)oc2cc(OCC(=O)N3CCN(Cc4ccccc4)CC3)ccc12	none (no result: Rab9 prom act, FLuc counter, NPC1 promoter act, SMN2 splice up)
CCOc1ccc2nc(N3CCC(C(=O)Nc4ccc(Br)cc4F)CC3)sc2c1	FLuc counter 15µM, SMN2 splice up 13µM (no result: Rab9 prom act, NPC1 promoter act, ELG1 genotox, ELG1 DNA repair)
CN1C(=O)C(=Cc2ccccc2OCc2ccc(Cl)cc2)C(=O)N(C)C1=O	FLuc counter 9.5µM, SMN2 splice up inconclusive, ELG1 genotox inconclusive, ELG1 DNA repair inconclusive
O=C(CN1CCCC1)Nc1ccc(NC(=O)Nc2ccccc2)cc1	Rab9 prom act inconclusive, FLuc counter 19µM, NPC1 promoter act inconclusive, ELG1 DNA repair inconclusive (no result: SMN2 splice up)
CN1CC=C(/C=C/c2ccc(-c3ccccc3)cc2)CC1	Rab9 prom act inconclusive, FLuc counter 4.26µM, NPC1 promoter act 3.16µM, ELG1 genotox inconclusive, ELG1 DNA repair inconclusive (no result: SMN2 splice up)
Cc1cc(/C=C2\C(=O)NC(=O)N(Cc3ccccc3Cl)C2=O)c(C)n1-c1ccc(C(=O)O)cc1	FLuc counter inconclusive (no result: SMN2 splice up)
O=[As](O)(O)c1ccc(Cc2ccc([As](=O)(O)O)cc2)cc1	none (no result: Rab9 prom act, FLuc counter, NPC1 promoter act, ELG1 genotox, ELG1 DNA repair)
COc1ccc(NP(=O)(Oc2ccccc2OC)Oc2ccccc2OC)cc1	ELG1 DNA repair 20.6µM
Cc1ccc(-n2c(C)cc(/C=C3/C(=O)NC(=O)N(C)C3=O)c2C)cc1	FLuc counter 0.601µM
CSc1ccccc1NC(=O)CN(C)CC(=O)c1[nH]c(C)c(C(C)=O)c1C	ELG1 DNA repair 16.4µM (no result: Rab9 prom act, FLuc counter, NPC1 promoter act, SMN2 splice up)
Cc1c(C(=O)Nc2ccccc2)cc(-c2ccccc2)n1CCCN1CCOCC1	none (no result: SMN2 splice up)
CN(Cc1ccccc1)C(=O)c1ccc(NC(=O)C2CCN(C(=O)OC(C)(C)C)CC2)cc1	ELG1 DNA repair 10µM (no result: Rab9 prom act, FLuc counter, NPC1 promoter act, SMN2 splice up)
CC(=O)C1CCC2C3CCC4=CC(=O)CC[C@@]4(C)C3CC[C@]12C (some centres not stated)	none (no result: Rab9 prom act, FLuc counter, NPC1 promoter act, ELG1 genotox, ELG1 DNA repair)
COc1ccc(CN2C(=O)NC(=O)/C(=C/c3ccc([N+](=O)[O-])o3)C2=O)cc1	FLuc counter 19µM, ELG1 DNA repair inconclusive
Cc1c([C@@H](C)C2NC[C@H](C)C[C@@H]2O)ccc2c1C[C@@H]1[C@H]2CC=C2C[C@@H](O)CC[C@@]21C (some centres not stated)	none (no result: Rab9 prom act, FLuc counter, NPC1 promoter act, ELG1 genotox, ELG1 DNA repair)
COC(=O)c1cc2c(cn1)[nH]c1ccccc12	none (no result: Rab9 prom act, FLuc counter, NPC1 promoter act, ELG1 genotox, ELG1 DNA repair)
CN(C)c1ccc(C(=O)c2ccc(N(C)C)cc2)cc1	FLuc counter 13µM, ELG1 genotox 23µM, ELG1 DNA repair inconclusive
COc1ccc(Cl)cc1N=Cc1c(O)n(C)c(=O)n(C)c1=O	ELG1 DNA repair inconclusive (no result: SMN2 splice up)
O=C(O)c1cccc([As]=[As]c2cccc(C(=O)O)c2)c1 (configuration not stated)	none (no result: Rab9 prom act, FLuc counter, NPC1 promoter act, ELG1 genotox, ELG1 DNA repair)
CCCNC(=O)c1c(N)n(Cc2ccco2)c2nc3ccccc3nc12	ELG1 DNA repair 23µM
CCOc1ccccc1Oc1coc2cc(OC(=O)c3ccco3)ccc2c1=O	FLuc counter 15.1µM, SMN2 splice up inconclusive, ELG1 DNA repair inconclusive
CC(C)NS(=O)(=O)c1ccc(OCC(=O)N2CCN(Cc3ccc4c(c3)OCO4)CC2)c(Cl)c1	ELG1 DNA repair 11.6µM
